# Experimental data reported in ChEMBL document CHEMBL4513141, “CO-ADD screening of NIH (USA) - Clinical Collection” (2021).
# Entries with a potency or affinity are not part of this list.
# Key:
# Staphylococcus aureus = conditions: Concentration 20 uM; ASSAY_TEST Inhibition of Bacterial Growth; detection method Absorption (OD600); MEDIA CAMHB; plate type 384well; NBS; CORNING #3640; time 18 hr
# Escherichia coli = conditions: Concentration 20 uM; ASSAY_TEST Inhibition of Bacterial Growth; detection method Absorption (OD600); MEDIA CAMHB; plate type 384well; NBS; CORNING #3640; time 18 hr
SMILES,Inhibition (Staphylococcus aureus) [%],Inhibition (Escherichia coli) [%]
COc1ccc(CC2c3cc(OC)c(OC)cc3CC[N+]2(C)CCC(=O)OCCCCCOC(=O)CC[N+]2(C)CCc3cc(OC)c(OC)cc3C2Cc2ccc(OC)c(OC)c2)cc1OC.O=S(=O)(O)c1ccccc1 (centres undefined),4.52,6.82
O=C1CN(/N=C/c2ccc(-c3ccc([N+](=O)[O-])cc3)o2)C(=O)[N-]1.[Na+] [DANTROLENE SODIUM],4.1,-9.64
CCC1=C[C@H]2CN(C1)Cc1c([nH]c3ccccc13)[C@@](C(=O)OC)(c1cc3c(cc1OC)N(C)[C@H]1[C@@](O)(C(=O)OC)[C@H](OC(C)=O)[C@]4(CC)C=CCN5CC[C@]31[C@@H]54)C2.O=C(O)C(O)C(O)C(=O)O.O=C(O)C(O)C(O)C(=O)O,13.36,2.61
Cc1nc2ccccn2c(=O)c1CCN1CCC(C(=O)c2ccc(F)cc2)CC1 [PIRENPERONE],1.36,7.4
Cl.O=C1CN2Cc3c(ccc(Cl)c3Cl)N=C2N1 [ANAGRELIDE HYDROCHLORIDE],11.06,7.21
NC(=O)c1cccnc1 [NIACINAMIDE],11.51,3.02
CN1CCC(=C2c3ccccc3CC(=O)c3sccc32)CC1.O=C(O)/C=C/C(=O)O [KETOTIFEN FUMARATE],6.88,3.55
CC(C)c1ccc2oc3nc(N)c(C(=O)O)cc3c(=O)c2c1 [AMLEXANOX],16.12,0.07
COc1ccc(C(=O)NCc2ccc(OCCN(C)C)cc2)cc1OC.Cl,-18.22,2.89
COc1ccc(-c2oc3c(CC=C(C)C)c(O[C@@H]4O[C@H](CO)[C@@H](O)[C@H](O)[C@H]4O)cc(O)c3c(=O)c2O[C@@H]2O[C@@H](C)[C@H](O)[C@@H](O)[C@H]2O)cc1 [ICARIIN],11.47,-5.7
Nc1nc2c(ncn2COC(CO)CO)c(=O)[nH]1 [GANCICLOVIR],7.88,0.63
CC(C)(C)NCC(O)COc1cccc2c1CC(O)C(O)C2 (centres undefined) [NADOLOL],16.27,3.67
O=c1cnn([C@@H]2O[C@H](CO)[C@@H](O)[C@H]2O)c(=O)[nH]1 [6-AZAURIDINE],-22.3,4.59
Br.CN(C)CCCC1(c2ccc(F)cc2)OCc2cc(C#N)ccc21 (centres undefined) [CITALOPRAM HYDROBROMIDE],3.11,-2.5
Nc1ccc2cn[nH]c2c1,-30.24,5.89
CC1Cc2ccccc2N1NC(=O)c1ccc(Cl)c(S(N)(=O)=O)c1 (centres undefined) [INDAPAMIDE],5.44,-0.79
CCCC(=O)Nc1ccc(OCC(O)CNC(C)C)c(C(C)=O)c1.Cl (centres undefined) [ACEBUTOLOL HYDROCHLORIDE],10.2,2.85
Oc1ncc(F)cn1,12.62,10.23
Br.Br.O=C1CC2(CCCC2)CC(=O)N1CCNCC1COc2ccccc2O1 (centres undefined),17.36,6.1
CCN1CCCC1CNC(=O)c1cc(S(=O)(=O)CC)c(N)cc1OC (centres undefined) [AMISULPRIDE],15.04,-7.41
CS(=O)(=O)O.Cc1ccc(NC(=O)c2ccc(CN3CCN(C)CC3)cc2)cc1Nc1nccc(-c2cccnc2)n1 [IMATINIB MESYLATE],11.51,2.87
CN(C)CCOC(c1ccc(Cl)cc1)c1ccccn1.O=C(O)/C=C\C(=O)O (centres undefined) [CARBINOXAMINE MALEATE],10.84,3.54
NC(N)=Nc1nc(CSCC/C(N)=N/S(N)(=O)=O)cs1 [FAMOTIDINE],6.96,3.55
Cc1[nH]cnc1CN1CCc2c(c3ccccc3n2C)C1=O.Cl [ALOSETRON HYDROCHLORIDE],8.61,9.19
CC(C)Oc1ccc2c(=O)c(-c3ccccc3)coc2c1 [IPRIFLAVONE],16.93,5.9
CNCC[C@@H](Oc1ccccc1C)c1ccccc1.Cl [ATOMOXETINE HYDROCHLORIDE],-21.69,5.13
CCCCCCCCCCC[C@@H](C[C@@H]1OC(=O)[C@H]1CCCCCC)OC(=O)[C@H](CC(C)C)NC=O [ORLISTAT],11.59,-4.78
